Experimental data from the supplement of paper PMC4466140.

Molecular target: ScBbc1
Test: SPOT peptide array binding signal intensity (averaged, normalized) (arbitrary units (background-subtracted, floor 0; scale differs between SH3 domains)); higher = stronger binding of the SH3 domain to the peptide
Summary of the method: (§1)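 GST-SH3 fusions from four yeast species, purified on glutathione Sepharose, were incubated at 10 μg/ml overnight at 4°C on membranes of synthetic 15-mer peptides in which cysteines were replaced with serines. Binding signal is the normalized, background-subtracted spot intensity averaged over replicates, in domain-specific arbitrary units.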

Binder | SPOT peptide array binding signal intensity
NFKRLLPRDPSEKSS | ≤ 0

Molecular target: ScBem1-D1
Test: as above
Summary of the method: as §1

Binder | SPOT peptide array binding signal intensity
NFKRLLPRDPSEKSS | 27

Molecular target: ScBzz1-D1
Test: as above
Summary of the method: as §1

Binder | SPOT peptide array binding signal intensity
NFKRLLPRDPSEKSS | 21

Molecular target: ScBzz1-D2
Test: as above
Summary of the method: as §1

Binder | SPOT peptide array binding signal intensity
NFKRLLPRDPSEKSS | 18

Molecular target: ScCyk3
Test: as above
Summary of the method: as §1

Binder | SPOT peptide array binding signal intensity
NFKRLLPRDPSEKSS | 105

Molecular target: ScFus1
Test: as above
Summary of the method: as §1

Binder | SPOT peptide array binding signal intensity
NFKRLLPRDPSEKSS | 308

Molecular target: ScHof1
Test: as above
Summary of the method: as §1

Binder | SPOT peptide array binding signal intensity
NFKRLLPRDPSEKSS | 3

Molecular target: ScHse1
Test: as above
Summary of the method: as §1

Binder | SPOT peptide array binding signal intensity
NFKRLLPRDPSEKSS | 2620

Molecular target: ScLsb1
Test: as above
Summary of the method: as §1

Binder | SPOT peptide array binding signal intensity
NFKRLLPRDPSEKSS | 1

Molecular target: ScLsb2
Test: as above
Summary of the method: as §1

Binder | SPOT peptide array binding signal intensity
NFKRLLPRDPSEKSS | 2

Molecular target: ScLsb3
Test: as above
Summary of the method: as §1

Binder | SPOT peptide array binding signal intensity
NFKRLLPRDPSEKSS | 83.5

Molecular target: ScLsb4
Test: as above
Summary of the method: as §1

Binder | SPOT peptide array binding signal intensity
NFKRLLPRDPSEKSS | 1

Molecular target: ScMyo3
Test: as above
Summary of the method: as §1

Binder | SPOT peptide array binding signal intensity
NFKRLLPRDPSEKSS | 2

Molecular target: ScMyo5
Test: as above
Summary of the method: as §1

Binder | SPOT peptide array binding signal intensity
NFKRLLPRDPSEKSS | 4.5

Molecular target: ScNbp2
Test: as above
Summary of the method: as §1

Binder | SPOT peptide array binding signal intensity
NFKRLLPRDPSEKSS | 35.5

Molecular target: ScPex13
Test: as above
Summary of the method: as §1

Binder | SPOT peptide array binding signal intensity
NFKRLLPRDPSEKSS | 3.5

Molecular target: ScRvs167
Test: as above
Summary of the method: as §1

Binder | SPOT peptide array binding signal intensity
NFKRLLPRDPSEKSS | 16.2

Molecular target: ScSho1
Test: as above
Summary of the method: as §1

Binder | SPOT peptide array binding signal intensity
NFKRLLPRDPSEKSS | 1040

Molecular target: ScSla1-D1-D2
Test: as above
Summary of the method: as §1

Binder | SPOT peptide array binding signal intensity
NFKRLLPRDPSEKSS | 35.5

Molecular target: ScSla1-D3
Test: as above
Summary of the method: as §1

Binder | SPOT peptide array binding signal intensity
NFKRLLPRDPSEKSS | 0.5

Molecular target: SpAbp1-D1
Test: as above
Summary of the method: as §1

Binder | SPOT peptide array binding signal intensity
NFKRLLPRDPSEKSS | 21

Molecular target: SpBbc1
Test: as above
Summary of the method: as §1

Binder | SPOT peptide array binding signal intensity
NFKRLLPRDPSEKSS | 1

Molecular target: SpBzz1-D1
Test: as above
Summary of the method: as §1

Binder | SPOT peptide array binding signal intensity
NFKRLLPRDPSEKSS | 17.5

Molecular target: SpBzz1-D2
Test: as above
Summary of the method: as §1

Binder | SPOT peptide array binding signal intensity
NFKRLLPRDPSEKSS | 0.5

Molecular target: SpCyk3
Test: as above
Summary of the method: as §1

Binder | SPOT peptide array binding signal intensity
NFKRLLPRDPSEKSS | 7

Molecular target: SpHof1
Test: as above
Summary of the method: as §1

Binder | SPOT peptide array binding signal intensity
NFKRLLPRDPSEKSS | 283

Molecular target: SpHof1-2
Test: as above
Summary of the method: as §1

Binder | SPOT peptide array binding signal intensity
NFKRLLPRDPSEKSS | 88

Molecular target: SpHof1-3
Test: as above
Summary of the method: as §1

Binder | SPOT peptide array binding signal intensity
NFKRLLPRDPSEKSS | 1360

Molecular target: SpHse1
Test: as above
Summary of the method: as §1

Binder | SPOT peptide array binding signal intensity
NFKRLLPRDPSEKSS | 2380

Molecular target: SpLsb1
Test: as above
Summary of the method: as §1

Binder | SPOT peptide array binding signal intensity
NFKRLLPRDPSEKSS | ≤ 0

Molecular target: SpLsb4
Test: as above
Summary of the method: as §1

Binder | SPOT peptide array binding signal intensity
NFKRLLPRDPSEKSS | 23

Molecular target: SpMyo1
Test: as above
Summary of the method: as §1

Binder | SPOT peptide array binding signal intensity
NFKRLLPRDPSEKSS | 7.25

Molecular target: SpNbp2
Test: as above
Summary of the method: as §1

Binder | SPOT peptide array binding signal intensity
NFKRLLPRDPSEKSS | 44

Molecular target: SpPex13
Test: as above
Summary of the method: as §1

Binder | SPOT peptide array binding signal intensity
NFKRLLPRDPSEKSS | 5

Molecular target: SpRvs167
Test: as above
Summary of the method: as §1

Binder | SPOT peptide array binding signal intensity
NFKRLLPRDPSEKSS | 19.3

Molecular target: SpSla1-D1-D2
Test: as above
Summary of the method: as §1

Binder | SPOT peptide array binding signal intensity
NFKRLLPRDPSEKSS | 0.5

Molecular target: SpSla1-D3
Test: as above
Summary of the method: as §1

Binder | SPOT peptide array binding signal intensity
NFKRLLPRDPSEKSS | 3
